# L3MBTL1 inh – L3MBTL1 (human) inhibition. Q9Y468. AlphaScreen L3MBTL1–H3K9me1 peptide binding. Potency, µM (highest dose often 57.1 µM), for inactives: at the highest dose activity, negative = inhibition, most hits filed as inhibitors. 230,000 compounds, 0.66% hits. AID 485360; also: nearly all actives have a fitted effect of over 60% in size
#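 L3MBTL1 50 nM + b-AHA-H3(1-15)K9me1 75 nM, 30 min RT; compound added, 30 min RT; streptavidin donor/Ni-chelate acceptor beads 10 ug/mL each final, 30 min RT dark; AlphaScreen read.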
# WRN inhibitor – blocks human WRN helicase | Q14191 | WRN helicase unwinding, fluorescent forked duplex, kinetic | Potency, µM (series often up to 114 µM), without a hit: at the top dose activity change, negative = inhibition, actives largely listed as inhibitors | 360,000 compounds, 0.46% hits | AID 651768; also: nearly all actives have a fitted effect of over 55% in size
#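 Screening of the MLSMR collection measured strand separation of a quenched forked DNA duplex (100 nM) by 20 nM WRN with 2 mM ATP, all final. Compounds were preincubated with enzyme 15 min at room temperature.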
# FEN1 inh – human FEN1 inhibition. P39748. Recombinant FEN1 flap cleavage, fluorescence, 15 min. Potency, µM (titrated, usually from 114 µM), for inactives: top-dose activity change, negative = inhibition, actives largely listed as inhibitors. 390,000 compounds, 0.35% hits. AID 588795; also: nearly all actives have a fitted effect of over 65% in size
#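 With each library titrated from low to high concentration, compounds met 10 nM FEN1 for 15 min at room temperature before 50 nM substrate was added; readings at 0 and 15 min fed four-parameter Hill curve fits.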
# BLM helicase inh – inhibitors of human Bloom syndrome helicase BLM; recombinant BLM DNA unwinding, fluorescence dequenching; Potency, µM (titrated, usually from 56.1 µM), inactives show top-dose activity change, negative = inhibition, hits mostly inhibitors; 350,000 compounds, 0.2% hits;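 also: plate controls were vehicle for no effect and no enzyme for full effect; nearly all actives have a fitted effect of over 35% in size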
# APE1 inh – APE1 (human) endonuclease inhibition; recombinant APE1, TAMRA/BHQ-2 abasic DNA cleavage fluorescence; AID 2517; Potency, µM (highest dose often 65.8 µM), inactives show at the highest dose activity change, negative = inhibition, hits mostly inhibitors; 350,000 compounds, 0.35% hits;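 also: plate controls were vehicle for no effect and reference inhibitor for full effect; nearly all actives have a fitted effect of over 55% in size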
#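 Substrate: short duplex with […] THF abasic site, 5'-TAMRA and 3'-BHQ-2, 50 nM final. APE1 at 0.75 nM, preincubated 15 min RT with compound. Fluorescence increase from first to third read measured activity.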
# RECQ1 inh – blocks DNA unwinding by human RECQ1; Potency, µM (titrated, usually from 57.3 µM), inactives show at the highest dose activity, negative = inhibition, usual class: inhibitors; RECQ1 DNA unwinding, red fluorescence kinetic read; 240,000 compounds, 0.54% hits;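 also: plate controls were vehicle for no effect and no enzyme for full effect; nearly all actives have a fitted effect of over 30% in size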
#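 50 nM RECQ1T1 preincubated 15 min with compound in Tris pH 8.0 buffer with MgCl2, DTT, Tween-20 and 2.5 ug/ml poly(dI-dC); started with 200 nM TAMRA/BHQ-2 forked duplex and 2 mM ATP. Unwinding read as fluorescence (525/598 nm), two reads 2 h apart.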
# * marks the source's active call; other numbers are inactive results; i = inactive; u = inconclusive; x = no result given; ! = not confirmed by another sample; [ ] = dose if it differs, or a comment. Shown are actives, neighbours in structure and some others; about 1% of the full set was active somewhere. Calls follow the shape of the dose curve; as a rule, active = well fitted curve in the direction sought with a large enough effect; inconclusive = small, poorly fitted or top-dose-only effect, or another doubt; inactive = no such curve, though single readings can be large; an effect the other way counts as inactive or inconclusive. Unless noted, % is scaled to controls: 0 for no effect and ±100 for the full control effect; potency is read from the fitted curve at half-maximal effect.
SMILES,L3MBTL1 inh,WRN inhibitor,FEN1 inh,BLM helicase inh,APE1 inh,RECQ1 inh
CCN(CC)C(=O)C1=C(C)N(Cc2ccc(OC)cc2)C(=O)C(CC(=O)NCCCN(C)C)C1 (stereo not given),x,-2%,x,x,x,x
CCOc1cc(/C=C2\C(=N)N3N=C(S(C)(=O)=O)SC3=NC2=O)ccc1OCCOc1cccc(OC)c1,x,56µM*,-25%,-16%,u,x
N#Cc1c(NC(=O)COC(=O)c2nccnc2N)sc2c1CCCC2,-16%,-6%,4%,x,27%,x
O=C(c1ccc(Cl)cc1)N1CCN(c2ccc(F)cc2)CC1,7%,0%,0%,-9%,0%,-2%
O=C(O)C1(C(=O)O)CCC1.[NH2-].[NH2-].[Pt+2],x,x,x,-6%,11µM*,-28%
O=C(CC1SC(=O)N(c2ccccc2)C1=O)Nc1ccccc1 (stereo not given),-5%,40µM*,12%,-1%,0%,-6%
O=C(/C=C/c1ccc(O)c(O)c1)OC(Cc1ccc(O)c(O)c1)C(=O)O (stereo not given),x,-17%[11.6 µM],u,-2%,1.3µM*!,13µM*!
CNC(=O)C[C@@H]1C(=O)N(CCc2ccccc2)CC1(C)C,x,3%,x,x,x,x
CC(=O)N[C@@H](CC(=O)O)C(=O)N[C@@H](CCC(=O)O)C(=O)O,x,x,x,-1%,3.5µM*!,u
COc1cc(NC(=O)CN(C)S(=O)(=O)c2ccc3c(c2)CCCC(=O)N3)cc(OC)c1OC,x,x,-1%,2%,x,x
Nc1c2c(=O)oc(-c3ccccc3)cc2nn1-c1ccccc1,0%,-16%,-23%,-7%,-7%,-8%
O=c1cc(-c2ccccc2)oc2cc(O)c(O)cc12,x,x,x,5%,u,-27%
CC(C)(C)NC[C@H](O)COc1ccccc1C1CCCC1,x,x,x,x,-2%[21 µM],x
CS[C@@H]1SC[C@H]2C(=O)N(C)C(C(C)C)C(=O)OC[C@@H](NC(=O)c3cnc4ccccc4n3)C(=O)N[C@@H](C)C(=O)N(C)[C@H]1C(=O)N(C)C(C(C)C)C(=O)OC[C@@H](NC(=O)c1cnc3ccccc3n1)C(=O)N[C@@H](C)C(=O)N2C (stereo not given in full),x,x,x,26%,u,10µM*
CCCCNC(=O)C1(C)CCN1Cc1cc(C)ccc1C (stereo not given),x,6%[57.1 µM],x,x,x,x
COc1ccc(C(=O)c2ccsc2N)cc1,x,-1%,-4%,-3%,21%,x
Cc1ccc(-c2ccc(/C=C3/NC(=O)NC3=O)o2)cc1[N+](=O)[O-],-5%,-29%,-21%,-21%,-5%,28µM*
c1ccc2c(c1)ccn2-n1ccc2ccccc21,x,x,-9%,x,x,x
CC(=O)NN1C(=O)/C(=C\c2ccc(Br)o2)SC1=S,u,-17%[57.1 µM],-14%,5%,u,-3%
COc1ccccc1-c1nc(NC2CC2)c2ccccc2n1,x,x,x,51%,-6%,2%
CC1CCCC(NC(=O)c2cccc(S(=O)(=O)N3CCOCC3)c2)C1C (stereo not given),x,-4%,x,x,x,x
CCC1CCCCN1C(=O)CSc1nc2c([nH]c3ccccc32)c(=O)n1-c1ccc(OC)cc1 (stereo not given),x,x,-18%,2%,x,x
Nc1ccc(S(=O)(=O)Nc2nccs2)cc1N=Nc1ccccc1[N+](=O)[O-],x,25µM*,50µM*,x,x,x
Cc1ccccc1OCC(=O)NCC(=O)OCC(=O)c1ccc2c(c1)CCCC2,x,x,-1%,x,x,x
CN(C)c1ccc(/C=C/c2ccnc3ccc4ccccc4c23)cc1,x,x,11µM*,x,x,x
Cc1ccc(NS(=O)(=O)c2cc([N+](=O)[O-])ccc2NNC(=S)Nc2cccc(Cl)c2)c(C)c1,25µM*,u,u,-1%,23%,-2%
CCOc1ccc(C(=O)Nc2cc(NC(=O)c3ccco3)ccc2OC)cc1Br,x,x,29%,0%,x,x
CC(C)n1c(SCC(=O)Nc2nncs2)nnc1-c1ccco1,x,u,u,-20%,13µM*,x
